Screening results deposited in PubChem by National Center for Advancing Translational Sciences (NCATS).
Hits are enriched below; roughly 11% of the tested compounds scored in any of these assays.
HP1b binding inh: HP1-beta chromodomain-methylated histone interaction inhibition | Potency, µM (highest dose often 114 µM), for the others: at the highest dose activity change, negative = inhibition, most hits filed as inhibitors | AlphaScreen HP1-beta / biotin-H3K9me3 peptide binding | hit rate 0.56% among 390,000 | AID 540317 | P83916; further: nearly all actives have a fitted effect of over 70% in size
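HP1-beta protein (50 nM final) preincubated 30 min at room temperature with biotinylated H3(1-18)K9me3 peptide (50 nM) in PBS pH 7.4, 0.01% Tween-20, then compound added for 30 min. AlphaScreen streptavidin donor/nickel chelate acceptor beads (10 ug/mL final), 30 min dark, luminescence read.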
VDR inh: vitamin D3 receptor (human) inhibition; P11473; VDR-SRC2-3 peptide fluorescence polarization, 2 h; Potency, µM, inactives show max response, negative = inhibition, actives largely listed as inhibitors; hit rate 0.93% among 400,000; further: on the % scale 0 is the no-effect control and ±100 the full control effect
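VDR–SRC2-3 interaction, FP format. Cmpds 23 nl via pintool, brief spin, 2 h ambient incubation.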
BAZ2B inh: blocks human BAZ2B; AlphaScreen BAZ2B-H3K14Ac peptide displacement; hit rate 4.4% among 360,000; Potency, µM (top dose mostly 114 µM), for the others: at the top dose activity change, negative = inhibition, actives largely listed as inhibitors; Q9UIF8; further: on the % scale 0 is the no-effect control and ±100 the full control effect; nearly all actives have a fitted effect of over 60% in size
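BAZ2B (50 nM) with biotin-H3(5-23)K14Ac peptide (50 nM) in PBS pH 7.4, 0.01% Tween-20, preformed 30 min, then compound 30 min at room temperature; top concentration 110uM. AlphaScreen streptavidin donor/nickel chelate acceptor beads (10 ug/mL final), 20 min dark, signal read.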
JMJD2A Tudor inh: JMJD2A Tudor domain (human) inhibition; O75164; AlphaScreen JMJD2A-Tudor / H3K4me3 peptide binding; Potency, µM (highest dose often 114 µM), inactives show at the top dose activity change, negative = inhibition, hits mostly inhibitors; hit rate 4.4% among 390,000; AID 504339; further: on the % scale 0 is the no-effect control and ±100 the full control effect; nearly all actives have a fitted effect of over 50% in size
G9a block: G9a (human) methyltransferase inhibition; Q96KQ7; Potency, µM (titrated, usually from 102 µM), for inactives: at the highest dose activity, negative = inhibition, most hits filed as inhibitors; G9a H3K9 monomethylation, AlphaScreen, 2 h; AID 504332; hit rate 8.8% among 350,000; further: on the % scale 0 is the no-effect control and ±100 the full control effect; nearly all actives have a fitted effect of over 75% in size
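AlphaScreen read-out: biotin-H3K9 peptide (500 nM) methylation by 20 nM enzyme with 20 uM SAM, 2 h at room temperature after 15 min compound preincubation; anti-monomethyl H3K9 antibody plus donor/acceptor beads, 10 min dark.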
PLK1 PBD inh: blocks phosphopeptide binding to human PLK1 polo-box domain; Plk1 PBD binding of FITC phosphopeptide, fluorescence polarization; Potency, µM, for inactives: max response, negative = inhibition, hits mostly inhibitors; hit rate 2.8% among 360,000; AID 720504; further: series mostly up to about 57 µM; on the % scale 0 is the no-effect control and ±100 the full control effect; nearly all actives have a fitted effect of over 65% in size
Target sequence (P53350 whole entry, looked up, the tested form may be a part): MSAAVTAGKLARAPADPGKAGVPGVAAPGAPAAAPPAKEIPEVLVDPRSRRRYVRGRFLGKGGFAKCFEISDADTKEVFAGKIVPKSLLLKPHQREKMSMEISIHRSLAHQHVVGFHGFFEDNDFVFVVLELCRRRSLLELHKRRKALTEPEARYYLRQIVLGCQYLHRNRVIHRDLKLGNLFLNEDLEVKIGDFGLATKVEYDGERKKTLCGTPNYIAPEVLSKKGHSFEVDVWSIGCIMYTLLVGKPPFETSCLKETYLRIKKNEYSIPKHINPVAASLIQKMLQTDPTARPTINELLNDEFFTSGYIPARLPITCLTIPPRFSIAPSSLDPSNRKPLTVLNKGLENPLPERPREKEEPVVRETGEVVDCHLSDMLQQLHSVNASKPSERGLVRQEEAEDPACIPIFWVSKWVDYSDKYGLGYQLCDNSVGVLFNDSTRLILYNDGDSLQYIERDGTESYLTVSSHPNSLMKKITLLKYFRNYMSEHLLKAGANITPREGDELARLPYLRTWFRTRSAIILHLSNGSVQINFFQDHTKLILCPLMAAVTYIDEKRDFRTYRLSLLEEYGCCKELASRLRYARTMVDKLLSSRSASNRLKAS
VDR confirm: inhibits human vitamin D receptor, primary hit validation; Potency, µM, most hits filed as inhibitors; VDR-coactivator inhibition assay, qHTS confirmation; AID 602199; shares compounds with VDR inh; hit rate 89% among 840
VDR FP fluor: confirmation of human VDR-coactivator binding inhibitors, fluorescein label | shares compounds with VDR inh | hit rate 48% among 840 | AID 602200 | Potency, µM (top dose mostly 57.1 µM), for inactives: at the highest dose activity change, negative = inhibition, most hits filed as inhibitors | VDR-coactivator binding, fluorescein fluorescence polarization
VDR bla: inhibits human VDR in beta-lactamase reporter cells. shares compounds with VDR inh. hit rate 23% among 840. Potency, µM (doses to about 46.1 µM), for the others: at the highest dose activity change, negative = inhibition, actives largely listed as inhibitors. VDR beta-lactamase reporter cells, FRET ratio; cells co-treated with VDR agonist LG190178; further: on the % scale 0 is the no-effect control and ±100 the full control effect
VDR cytotox: cytotoxic in counter-screen for VDR inhibitors; shares compounds with VDR inh; cytotoxicity counter-screen, cell viability, qHTS; Potency, µM (series often up to 48.3 µM), without a hit: at the top dose activity change, negative = cytotoxicity, hits mostly cytotoxic; hit rate 18% among 840;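 further: plate controls were DMSO for no effect and high-concentration cycloheximide for full effect; nearly all actives have a fitted effect of over 75% in size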
* = called active by the depositor; ? = inconclusive; · = no result given; [ ] = dose if it differs, or a comment. The call rests on the fitted dose curve; in most records, active means well fitted curve in the direction sought with a large enough effect; inconclusive means small, poorly fitted or top-dose-only effect, or another doubt; inactive means no such curve, though single readings can be large; an effect the other way counts as inactive or inconclusive. Potency means the concentration at half of the fitted maximal effect.

SMILES	HP1b binding inh	VDR inh	BAZ2B inh	JMJD2A Tudor inh	G9a block	PLK1 PBD inh	VDR confirm	VDR FP fluor	VDR bla	VDR cytotox
CCc1ccc(S(=O)(=O)Nc2ccc(O)c3ccccc23)cc1	?	?	?	?	15%[2.33 µM]	?	3*	8.9µM*	?	?
Cn1c(SCC(=O)NCc2cccs2)nnc1-c1ccco1	32%	-2%	9%	-9%	1%[59 µM]	2%	·	·	·	·
COC(=O)c1c(NC(=O)CCCOc2ccc(C(C)(C)C)cc2)sc2c1CCC(C)C2 (stereo not drawn)	21%	-3%	3%	-13%	5%[59 µM]	·	·	·	·	·
O=c1c(Cl)c(Cl)cnn1Cc1nnc(-c2ccc(Cl)cc2)o1	35%	?	·	-13%	?	?	?	?	?	?
COC(=O)c1ccccc1C[C@]1(C(=O)OC)C=C[C@H](C)[C@@H](c2ccccc2)N1C(=O)C(F)(F)F	·	-1%	·	·	·	·	·	·	·	·
COc1ccccc1-c1nc(N(C)Cc2ccco2)c2ccccc2n1	·	?	·	·	0%[0.501 µM]	·	·	·	·	·
COc1cc(/C=C2/C(=O)ON=C2C)cc(Cl)c1O	-11%	89µM*	56µM*	-24%	35µM*	15%	27*	222%	21%	4%
O=C(Cn1cnc2ccccc21)N/N=C/c1ccccc1[N+](=O)[O-]	26%	-8%	9%	-16%	-6%[59 µM]	2%	·	·	·	·
CC(C)Oc1ccc(C(=O)CCN2CCCCC2)cc1	54%	?	-4%	-24%	7.9µM*	?	7.1*	3.2µM*	?	-19%
O=C1C(Cl)=C(NC(=O)c2ccccc2)C(=O)C(Cl)=C1NC(=O)c1ccccc1	3.5µM*	35µM*	?	0.71µM*	1.3µM*	1.3µM*	4.2*	?	3.7µM*	12µM*
Cc1ccc(-c2nn(-c3ccccc3)cc2/C=C/C(=O)Nc2nccs2)cc1	25%	-2%	-4%	10%	38%[59 µM]	-7%	·	·	·	·
COc1cc(/C=C/C(=O)c2ccc(F)cc2)cc(OC)c1OC	24%	32µM*	?	-17%	·	-7%	21*	?	?	?
COc1ccc(Cl)cc1/C=C1/C(=O)ON=C1C	13%	?	-27%	-29%	?	?	·	·	·	·
CN(CC(=O)Nc1ccccc1Cl)C(=O)COC(=O)c1ccc(-c2ccc(O)cc2)cc1	24%	6%	·	-8%	·	4%	·	·	·	·
O=C(Nc1ccccc1)C1=C[C@@H](C2CC2)C[C@@H](OCCCCO)O1	30%	-1%	-10%	3%	-6%[59 µM]	2%	·	·	·	·
O=C1Nc2ccccc2/C1=C/C(=O)c1cccs1	-25%	?	35µM*	-27%[57.1 µM]	?	17µM*	11*	10µM*	?	18%
COc1cc(C(=O)N(CCCN(C)C)c2nc3c(OC)cccc3s2)cc(OC)c1OC	12%	0%	-12%	-26%	-9%[59 µM]	·	·	·	·	·
N#Cc1cccc(NC(=O)N2CCC3(CC2)CCN(C(=O)c2csnn2)CC3)c1	·	13%	·	·	-6%[12.7 µM]	·	·	·	·	·
CCCOc1ccc(/C=C2/C(=O)ON=C2C)cc1Cl	17%	18µM*	-10%	6%	28µM*	1.1µM*	7.5*	?	-12%	-37%
COc1cc(/C=C2\C(=O)ON=C2c2ccc(Cl)cc2)ccc1O	?	?	·	?	·	?	7.1*	?	?	-11%
CC(C)CN1CC2(CCN(C(=O)c3csnn3)CC2)C1	·	-3%	·	·	3%[12.7 µM]	·	·	·	·	·
CC12CCC(C/C1=N\OC(=O)c1c(F)cccc1F)C2(C)C (stereo not drawn)	49%	-5%	-4%	5%	?	-11%	·	·	·	·
CS(=O)(=O)c1ncc(Cl)c(C(=O)N(Cc2ccc(Cl)cc2)Cc2ccco2)n1	7%	25µM*	-31%	-35%	11µM*	·	2.8*	3.5µM*	16µM*	19µM*
O=[N+]([O-])c1c(Nc2ccccn2)cc(Cl)c2nonc12	?	?	?	?	0.71µM*	-97%	3.4*	?	3.7µM*	5.8µM*
CCC(=O)OCCNc1cc(Sc2nccn2C)c2nonc2c1[N+](=O)[O-]	-3%	32µM*	6%	-12%	?	2.1µM*	21*	?	?	15µM*
SMILES	HP1b binding inh	VDR inh	BAZ2B inh	JMJD2A Tudor inh	G9a block	PLK1 PBD inh	VDR confirm	VDR FP fluor	VDR bla	VDR cytotox
O=C(O)c1cccc(Nc2cc(Cl)c3nonc3c2[N+](=O)[O-])c1	39%	13µM*	-17%	-11%	32µM*	12µM*	8.4*	20µM*	31%	-4%
CCOC(=O)c1cc(-c2ccccc2)sc1NC(=O)c1ccc(OC)cc1	?	50µM*	-33%	?	?	5.3µM*	30*	13µM*	15%	-28%
CCOc1ccc(Cl)cc1/C=C1/C(=O)ON=C1C	14%	?	?	-6%	?	?	8.9*	3.5µM*	-5%	9%
Cc1cc(=O)oc2cc(OCc3ccc(C(=O)N4CCN(c5ccc([N+](=O)[O-])cc5)CC4)cc3)ccc12	26%	43%	1%	-6%	20%[59 µM]	-6%	·	·	·	·
NC(=O)COc1ccc(C(=O)/C=C2/C(=O)Nc3ccccc32)cc1	-4%	?	-15%	?	79µM*	?	?	?	24%	19%
O=[N+]([O-])c1c(Nc2ccc(O)cc2)cc(Cl)c2nonc12	-16%	?	?	?	32µM*	1.7µM*	2.5*	2µM*	?	9.5µM*
Cc1ccc(-c2cc(C(=O)Nc3ccc(S(=O)(=O)Nc4ncccn4)cc3)c3ccccc3n2)cc1	29%	-10%	8%	-4%	20%[59 µM]	?	·	·	·	·
CCCC(=O)OCCNc1cc(Sc2nc3ccccc3[nH]2)c2nonc2c1[N+](=O)[O-]	?	20µM*	?	79µM*	?	1.9µM*	8.4*	?	?	23µM*
Nc1nc2c(s1)CCc1c-2cnn1-c1ccccc1	11µM*	20µM*	45µM*	25µM*	?	2.7µM*	4.5*	4µM*	?	?
